JMJD2A Tudor = JMJD2A Tudor domain (human) inhibition | O75164 | AlphaScreen JMJD2A-Tudor / H3K4me3 peptide binding | Potency, µM (series often up to 114 µM), for inactives: top-dose activity change, negative = inhibition, usual class: inhibitors | 4.4% of 390,000 active | AID 504339; also: potency is read from the fitted curve at half-maximal effect; % is scaled to controls: 0 for no effect and ±100 for the full control effect; nearly all actives have a fitted effect of over 50% in size
G9a inh = G9a (human) methyltransferase inhibition; Potency, µM (doses to about 102 µM), inactives show at the highest dose activity, negative = inhibition, actives largely listed as inhibitors; AID 504332; Q96KQ7; 8.8% of 350,000 active; G9a H3K9 monomethylation, AlphaScreen, 2 h; also: potency is read from the fitted curve at half-maximal effect; % is scaled to controls: 0 for no effect and ±100 for the full control effect; nearly all actives have a fitted effect of over 75% in size
Target sequence (Q96KQ7 913-1193 limits assumed): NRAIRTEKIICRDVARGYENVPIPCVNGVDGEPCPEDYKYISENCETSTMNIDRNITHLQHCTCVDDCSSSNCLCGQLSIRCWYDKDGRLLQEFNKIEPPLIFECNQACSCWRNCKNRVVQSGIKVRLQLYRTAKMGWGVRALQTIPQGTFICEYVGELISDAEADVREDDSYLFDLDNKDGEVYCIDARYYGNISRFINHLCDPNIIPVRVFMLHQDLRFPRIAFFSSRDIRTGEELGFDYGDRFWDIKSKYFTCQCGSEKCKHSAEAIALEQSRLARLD
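Chemiluminescent proximity detection of H3K9 monomethylation, read after 10 min bead incubation in the dark. Reaction: 20 nM G9a, 500 nM biotin-H3K9 peptide, 20 uM SAM cofactor, 2 h, room temperature, following 15 min enzyme-compound preincubation.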
PLK1 PBD block = inhibitors of human PLK1 polo-box domain binding; AID 720504; P53350; 2.8% of 360,000 active; Plk1 PBD binding of FITC phosphopeptide, fluorescence polarization; Potency, µM, inactives show max response, negative = inhibition, most hits filed as inhibitors; also: potency is read from the fitted curve at half-maximal effect; series mostly up to about 57 µM; % is scaled to controls: 0 for no effect and ±100 for the full control effect; nearly all actives have a fitted effect of over 65% in size
HP1b binding inh = inhibitors of HP1-beta chromodomain binding to methylated histone tails; 0.56% of 390,000 active; AlphaScreen HP1-beta / biotin-H3K9me3 peptide binding; Potency, µM (series often up to 114 µM), inactives show at the top dose activity change, negative = inhibition, usual class: inhibitors; AID 540317; also: potency is read from the fitted curve at half-maximal effect; nearly all actives have a fitted effect of over 70% in size
Target sequence (P83916 whole entry, looked up): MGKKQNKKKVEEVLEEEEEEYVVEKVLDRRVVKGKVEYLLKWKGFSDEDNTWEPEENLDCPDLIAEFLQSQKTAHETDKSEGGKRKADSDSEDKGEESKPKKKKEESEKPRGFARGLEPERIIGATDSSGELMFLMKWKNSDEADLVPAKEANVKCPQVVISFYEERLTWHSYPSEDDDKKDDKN
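Compound inhibition of the preformed complex between 50 nM HP1-beta and 50 nM biotinylated H3K9me3 peptide was read by AlphaScreen. Buffer was PBS pH 7.4 with 0.01% Tween-20. Incubations ran 30 min at room temperature, with 10 ug/mL donor/acceptor beads.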
BAZ2B block = BAZ2B (human) inhibition. 4.4% of 360,000 active. Potency, µM (series often up to 114 µM), for inactives: at the highest dose activity change, negative = inhibition, most hits filed as inhibitors. AlphaScreen BAZ2B-H3K14Ac peptide displacement. Q9UIF8; also: potency is read from the fitted curve at half-maximal effect; % is scaled to controls: 0 for no effect and ±100 for the full control effect; nearly all actives have a fitted effect of over 60% in size
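Compounds, titrated to a top concentration of 110 uM, were incubated 30 min at room temperature with preformed BAZ2B/acetyl-K14 H3 peptide complex (50 nM each). Proximity signal was measured by AlphaScreen after 20 min with beads.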
PI5P4K alpha inh = PI5P4K alpha (human) kinase inhibition. P48426. PI5P4Kalpha enzyme, ADP-Glo luminescence, 60 min; hits give low values. max response, %. 1.2% of 330,000 active; active = max response of -50% or lower; inconclusive = between -30% and -50%; inactive = -30% or higher; also: value at the top dose of about 77 µM; % is scaled to controls: 0 for no effect and ±100 for the full control effect
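Luminescence from ADP-Glo served as readout of PI5P4Kalpha activity in a qHTS format. Reaction: enzyme, substrate, compound, ATP at 5 microM final, 60 min at RT.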
* = called active by the depositor; [ ] = remark or other dose. Most compounds without a hit are left out; they make up all but 12% or so of the library. Unless noted, calls follow the shape of the dose curve; as a rule, active = well fitted curve in the direction sought with a large enough effect; inconclusive = small, poorly fitted or top-dose-only effect, or another doubt; inactive = no such curve, though single readings can be large; an effect the other way counts as inactive or inconclusive.

Cc1ccc(NC(=O)c2ccc(-n3cccn3)c([N+](=O)[O-])c2)cc1 was read as JMJD2A Tudor -31%, G9a inh 10%, PLK1 PBD block -11%, HP1b binding inh -8%, BAZ2B block -10% and PI5P4K alpha inh -5.
Cc1nn(-c2ccccc2)c2c1N(CC(=O)N1CCN(c3ccc(F)cc3)CC1)C(=O)CS2 was read as JMJD2A Tudor -10%, G9a inh 3%[59 µM], HP1b binding inh 58% and BAZ2B block -1%.
For C=CCn1c(CC(=O)OC)csc1=Nc1ccc(C(C)=O)cc1 the results were JMJD2A Tudor -12%, G9a inh inconclusive, PLK1 PBD block -3%, HP1b binding inh -12% and BAZ2B block inconclusive.
`N=c1sccn1CC(=O)N1N=C(c2ccc(Cl)cc2)CC1c1ccco1` (stereo not drawn) gave JMJD2A Tudor -21%, G9a inh -40%, PLK1 PBD block -13%, HP1b binding inh -21%, BAZ2B block 79µM* and PI5P4K alpha inh -13.
For C[C@H]1CN([C@@H](C)CO)C(=O)c2cc(NC(=O)NC3CCCCC3)ccc2O[C@H]1CN(C)C(=O)Nc1ccc(C(F)(F)F)cc1 the results were JMJD2A Tudor -24%, PLK1 PBD block -11%, HP1b binding inh 82% and PI5P4K alpha inh 11.
Cc1cc(CN2CCC(n3nccc3NC(=O)c3ccccc3C)CC2)n[nH]1 was read as JMJD2A Tudor -10%, G9a inh 82%, PLK1 PBD block -8%, HP1b binding inh 38%, BAZ2B block 1% and PI5P4K alpha inh 1.
Screening O=C(COC(=O)c1ccc(Br)o1)Nc1ncc([N+](=O)[O-])s1 returned JMJD2A Tudor inconclusive, G9a inh 3.2µM*, PLK1 PBD block 11µM*, HP1b binding inh -20%, BAZ2B block inconclusive and PI5P4K alpha inh -53*.
Screening CCN1CCN(C(c2ccccc2)c2c(O)cc(C)n(Cc3ccco3)c2=O)CC1 (stereo not drawn) returned JMJD2A Tudor inconclusive, G9a inh inconclusive, HP1b binding inh 14%[57 µM] and BAZ2B block -19%.
CCN(c1ccccc1)S(=O)(=O)c1cccc(C(=O)NCC(c2cccs2)N2CCOCC2)c1 (stereo not drawn) was read as JMJD2A Tudor -12%, G9a inh -27%, PLK1 PBD block -12%, HP1b binding inh 5%, BAZ2B block -6% and PI5P4K alpha inh 4.
Screening CC(C)(C)c1ccc2c(c1)OC(C(=O)N/N=C\c1ccc(-c3cccc(C(=O)O)c3)o1)CO2 (stereo not drawn) returned JMJD2A Tudor -25%, G9a inh 40µM*, PLK1 PBD block 19µM*, HP1b binding inh 3%, BAZ2B block 50µM* and PI5P4K alpha inh -16.
COc1cccc(/C=N/n2c(-c3n[nH]c4c3CCC4)n[nH]c2=S)c1OC was read as JMJD2A Tudor 3.2µM*, G9a inh 2.5µM*, PLK1 PBD block inconclusive, HP1b binding inh inconclusive, BAZ2B block -16% and PI5P4K alpha inh -14.
`O=C(CSc1nc(-c2cccs2)nc2cc(=O)[nH]n12)Nc1ccccc1Cl` gave JMJD2A Tudor inconclusive, G9a inh 28%[59 µM], HP1b binding inh 20% and BAZ2B block 79µM*.
Screening Cc1cc2cc(CNS(=O)(=O)c3ccccc3)ccc2n1C returned JMJD2A Tudor inconclusive, G9a inh 50µM*, PLK1 PBD block -6%, HP1b binding inh -5%, BAZ2B block inconclusive and PI5P4K alpha inh -23.
For COc1ccc(/C=C2/CC/C(=C\c3ccc(OC)c(OC)c3OC)C2=O)c(OC)c1OC the results were JMJD2A Tudor inconclusive, G9a inh 7.9µM*, PLK1 PBD block 7%, HP1b binding inh 4%, BAZ2B block inconclusive and PI5P4K alpha inh 1.
`Fc1ccc2c(c1)c1n[nH]c(=S)nc1n2CCc1ccccc1` gave JMJD2A Tudor -10%, G9a inh 7%, PLK1 PBD block 21µM*, HP1b binding inh 51%, BAZ2B block -15% and PI5P4K alpha inh -24.
O=C(CSc1cn[nH]n1)Nc1ccc(Cl)cc1Cl was read as JMJD2A Tudor -18%, G9a inh -7%, PLK1 PBD block -4%, HP1b binding inh 3%, BAZ2B block 4% and PI5P4K alpha inh -1.
Cc1cccc(C)c1-n1nnnc1C1(C)CCC(=O)N1Cc1cccs1 (stereo not drawn) was read as PLK1 PBD block -14% and PI5P4K alpha inh -5.
Cc1ccc(N2CCN(C(=O)C3CCC(=O)N(Cc4ccc(Cl)cc4)C3)CC2)c(C)c1 (stereo not drawn) was read as JMJD2A Tudor -30%, G9a inh -8%, PLK1 PBD block -3%, HP1b binding inh 3%, BAZ2B block -34% and PI5P4K alpha inh 1.
`COc1ccc2[nH]c3c(c2c1)CCN1C(=O)N([C@@H](C)C(=O)NCc2ccco2)C(=O)[C@]31C` gave JMJD2A Tudor -26%, G9a inh 1%, PLK1 PBD block 3%, HP1b binding inh 12%, BAZ2B block 50µM* and PI5P4K alpha inh 7.
For COc1cccc(C2c3[nH]c4ccccc4c3CCN2Cc2cccn2-c2ncccn2)c1 (stereo not drawn) the results were JMJD2A Tudor inconclusive, G9a inh 40µM*, PLK1 PBD block 2%, HP1b binding inh inconclusive, BAZ2B block inconclusive and PI5P4K alpha inh 5.
CC1=NN(C(N)=S)C(=O)C1N=Nc1c(Cl)cc([N+](=O)[O-])cc1Cl (stereo not drawn) was read as JMJD2A Tudor 28µM*, G9a inh 25µM*, PLK1 PBD block inconclusive, HP1b binding inh inconclusive, BAZ2B block 40µM* and PI5P4K alpha inh -57*.
Screening CCCCn1c(-c2ccc([N+](=O)[O-])cc2)n[nH]c1=S returned JMJD2A Tudor 7.9µM*, G9a inh inconclusive, PLK1 PBD block -11%, HP1b binding inh inconclusive, BAZ2B block -5% and PI5P4K alpha inh -14.
For COC(=O)c1ccccc1NC(=O)c1cn2c3c(ccc(Cl)c3c1=O)OC(C)C2 (stereo not drawn) the results were JMJD2A Tudor -2%, G9a inh -1%[59 µM], HP1b binding inh 26% and BAZ2B block 4%.
C/C(=N\NC(=O)c1ccn(C)n1)c1cccc(NC(=O)c2ccncc2)c1 was read as JMJD2A Tudor 10µM*, G9a inh 18%, PLK1 PBD block -6%, HP1b binding inh -5%, BAZ2B block -5% and PI5P4K alpha inh 2.
For CCCS(=O)(=O)N1CCN(Cc2ccco2)CC1 the results were JMJD2A Tudor inconclusive, G9a inh 14µM*, PLK1 PBD block -1%, HP1b binding inh inconclusive, BAZ2B block 50µM* and PI5P4K alpha inh 8.
Screening S=c1[nH]nc(-c2cc(-c3ccccn3)nc3ccccc23)o1 returned JMJD2A Tudor -8%, G9a inh inconclusive, PLK1 PBD block inconclusive, HP1b binding inh 42%, BAZ2B block -1% and PI5P4K alpha inh inconclusive.
Cc1cc(NC(=NC2CC2)c2ccccc2)n(-c2ccccc2)n1 was read as JMJD2A Tudor -6%, G9a inh inconclusive, PLK1 PBD block -7%, HP1b binding inh -13%, BAZ2B block 5% and PI5P4K alpha inh -6.
Screening CN(C)c1cncc(C(=O)O)c1 returned JMJD2A Tudor -5%, G9a inh 54%, PLK1 PBD block 2%, HP1b binding inh 30%, BAZ2B block 21% and PI5P4K alpha inh -1.
Screening CCOC(=O)c1cccc(NC(=O)CSc2ncc3c(n2)-c2ccc(Cl)cc2N(Cc2ccccc2)S3(=O)=O)c1 returned JMJD2A Tudor -13%, G9a inh inconclusive, HP1b binding inh -5% and BAZ2B block -9%.

Source: PubChem
